# In PubChem BioAssay AID431 (Sanford-Burnham Center for Chemical Genomics, 2006):
# In all, about 63,000 compounds went through this assay and about 1,100 (1.7%) were called active.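 Rule for the calls: active = compounds whose percent cytotoxicity in the single-dose primary screen, scaled between solvent and toxic-drug controls, exceeds 50; inactive = the rest.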 The sample as a whole holds a higher share of actives than the screen did. Measured potencies and affinities stand elsewhere.
# Experiment: viability loss of HPDE-C7K cells – cell-based, fluorescence, HTS, primary screen (AID 431);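 note: 0% = DMSO solvent wells and 100% = doxorubicin-treated wells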
# Details: HPDE-C7K KRASV12 cells, Alamar Blue viability, 48 h; at 10 µM; hits give high values
row,SMILES,cytotoxicity
1,Cc1ccc(NC(=O)CSc2nnc(-c3ccco3)c(-c3ccco3)n2)cc1,90.7% (active)
2,Cc1ccc(-n2c(SCC(=O)Nc3ccc4c(c3)OCO4)nnc2-c2ccoc2C)cc1,17% (inactive)
3,CN(C)c1ccc2c(c1)OC(N)=C(C#N)C2c1cccc(F)c1 (stereo not given),55.5% (active)
4,CCCCNC(=O)c1c(N)n(/N=C/c2cccnc2)c2nc3ccccc3nc12,12.3% (inactive)
5,O=C(Nc1ccccc1-c1nc2ccccc2s1)c1ccco1,7.5% (inactive)
6,CCOc1ccc(-c2nn3c(-c4ccc(F)cc4)nnc3s2)cc1,9.9% (inactive)
7,Cc1cccc(NC(=O)c2cnc3sccn3c2=O)c1C,0.5% (inactive)
8,O=C(NC1CCCCC1)c1sc(=S)n2c1[nH]c(=O)c1ccccc12,77.2% (active)
9,Cc1ccnc(NC(=O)CCC(=O)N(CC(=O)NC2CCCCC2)c2ccc3c(c2)OCO3)c1,-7.7% (inactive)
10,c1cn2cc(CN3CCOCC3)nc2s1,-3.4% (inactive)
11,O=C(NC1CCCc2ccccc21)C1CCC(CNc2c(N3CCOCC3)c(=O)c2=O)CC1 (stereo not given),-5% (inactive)
12,Cc1onc(-c2ccccc2)c1C(=O)NCc1ccco1,9% (inactive)
13,Cc1ccc2c(c1)-c1ccccc1S(=O)(=O)N2,11.5% (inactive)
14,C/C=C/c1ccc(OC)c(OC(C)=O)c1,1.5% (inactive)
15,CC(=O)c1c(C)[nH]c(C(=O)N2CCCCCC2)c1C,-5.8% (inactive)
16,COc1ccc(S(=O)(=O)N(CC(=O)N2CCN(C)CC2)C2CCCCC2)cc1OC,0.2% (inactive)
17,C=CCn1c(NC(=O)c2ccccc2Cl)c(C#N)c2nc3ccccc3nc21,7.7% (inactive)
18,CCNS(=O)(=O)c1ccc(OCCNS(C)(=O)=O)cc1,-2.5% (inactive)
19,Nc1cc(N)cc(-c2nc3ccccc3o2)c1,15.3% (inactive)
20,Cc1cccc(Cn2c(SCCN3CCCCC3)nc3c2c(=O)[nH]c(=O)n3C)c1,-3.8% (inactive)
21,O=C1CC(c2ccco2)CC(O)=C1C=NCCO (stereo not given),-9.5% (inactive)
22,Cn1cccc1C(C(=O)NC1CCCCC1)N(C(=O)Cc1cccs1)C1CC1 (stereo not given),-22.4% (inactive)
23,Cc1n[nH]c(C)c1S(=O)(=O)N1CCCC(C(=O)NC2CCCCC2)C1 (stereo not given),-3.4% (inactive)
24,Cc1ccc(S(=O)(=O)C(C#N)c2nc3ccccc3nc2N2CCC(C)CC2)cc1 (stereo not given),30.1% (inactive)
25,CNC(=O)C1CCC(=O)N1Cc1ccc(C)cc1 (stereo not given),-0.7% (inactive)
26,COC(=O)c1ccc(Oc2cc(C)nc(SC)n2)cc1,53.4% (active)
27,Cc1cnc(C(=O)Nc2ccccc2C(=O)N2CCOCC2)cn1,1.7% (inactive)

row,SMILES,cytotoxicity
1,COc1ccc(Oc2cn[nH]c2-c2ccc(O)cc2O)cc1,24.9% (inactive)
2,CC(C)(C)C1CCC2(CC1)C(C#N)=C(SCC(=O)NC1CCCCC1)NC(=O)C2C#N (stereo not given),54.5% (active)
3,COC(=O)c1cn(NC(=O)c2cccc(N(C)C)c2)c(=O)c2ccccc12,-1.6% (inactive)
4,COc1ccc(OCc2nn3c(-c4ccccn4)nnc3s2)cc1,4% (inactive)
5,COc1ccc(-c2nnc(-c3cccs3)o2)cc1OC,7.2% (inactive)
6,CC(=O)OCCNc1cc(N2CCN(C)CC2)c2noc3c2c1C(=O)c1ccccc1-3,16.8% (inactive)
7,Cn1c(=O)c2c(nc(NCCCN3CCOCC3)n2Cc2ccc(Cl)cc2Cl)n(C)c1=O,0.9% (inactive)
8,CCOC(=O)c1[nH]c2ccc(F)cc2c1N=C(C)N(CC)CC,-17.4% (inactive)
9,COc1cc2c(C#N)c(N3CCCCC3)nc(N)c2c(N)n1,56.9% (active)
10,CCCCCn1c(CN2CCCCC2CC)nc2c1c(=O)n(C)c(=O)n2C (stereo not given),8.3% (inactive)
11,O=C(Nc1ccc2nc[nH]c2c1)c1ccco1,16.9% (inactive)
12,COc1ccc(-c2noc(COc3ccc(C)c(C)c3)n2)cc1OC,4.5% (inactive)
13,COc1ccccc1-c1cc(C(=O)Nc2cc(C)on2)no1,6.8% (inactive)
14,COc1ccc2[nH]c(=O)c(C(c3nnnn3C(C)(C)C)N(Cc3ccco3)CC3CCCO3)cc2c1 (stereo not given),-29.6% (inactive)
15,CN1CCN(c2nc(-c3cccs3)cc(C(F)(F)F)n2)CC1,3.2% (inactive)
16,CC1(C)Cc2ccccc2-c2nc(NCCCO)n(-c3ccccc3)c(=O)c21,12.6% (inactive)
17,Cc1ccc(Cl)cc1N1CCN(C(=O)c2cc3c(=O)n(C)c4ccccc4c3n2C)CC1,38.6% (inactive)
18,Cc1oc(-c2cccc(Cl)c2)nc1CN1CCC(C(=O)N2CCN(c3ccccn3)CC2)CC1,6.5% (inactive)
19,Fc1ccccc1CSc1nnnn1-c1ccc2c(c1)OCO2,2.3% (inactive)
20,c1ccc(-c2nc(NCC3CCCO3)c3ccccc3n2)nc1 (stereo not given),9.5% (inactive)
21,Cc1nc(NC(=O)c2ccccc2)sc1-c1csc(N)n1,58.6% (active)
22,Cc1ccc(Cn2c(=N)c(C(=O)NCc3ccco3)cc3c(=O)n4ccccc4nc32)cc1,-6.4% (inactive)
23,Cc1ccc(N2CCN(c3ccc(C)cc3)C2c2ccncc2)cc1,-25.3% (inactive)
24,CCC1CCCCN1S(=O)(=O)c1ccc(C(=O)Nc2nnc(-c3cccs3)o2)cc1 (stereo not given),11.8% (inactive)
25,CCOC(=O)c1[nH]c(C)c(C(=O)Nc2ccccc2F)c1C,37.9% (inactive)
26,O=S(=O)(Nc1cccnc1)c1ccc2c(c1)OCCO2,1.8% (inactive)
27,COc1ccc(-c2ccc(-c3noc(-c4ccco4)n3)c(OC)n2)cc1,9.8% (inactive)

row,SMILES,cytotoxicity
1,Cc1cccc(-n2c(SCC(=O)Nc3ccc4c(c3)OCO4)nnc2-c2ccoc2C)c1,53.6% (active)
2,COc1cc(O)c(NC(C)=O)c2nonc12,1.5% (inactive)
3,Cc1cnc(NC(=O)c2c(O)c3cccc4c3n(c2=O)CCC4)s1,91.8% (active)
4,Cn1cc(C(=O)N2CCN(C(=O)c3ccco3)CC2)c2c3ccccc3n(C)c2c1=O,-0.8% (inactive)
5,CCn1c2ccccc2c2cc(NC(=O)c3ccco3)ccc21,66.2% (active)
6,Fc1ccc(-c2nnc(SCc3ncc(-c4ccccc4)o3)n2CC2CCCO2)cc1 (stereo not given),-17.5% (inactive)
7,N#CC1=C(N)n2c(s/c(=C\c3ccco3)c2=O)=C(C#N)C1c1ccco1 (stereo not given),5.8% (inactive)
8,CC(C)Sc1nc(NCc2ccco2)c2c3c(sc2n1)COC(C)(C)C3,68.5% (active)
9,COc1cccc(OC)c1OCCCSc1nc(C)cc(=O)[nH]1,6.8% (inactive)
10,CCCCn1nnnc1SCC(=O)Nc1ccc(C)cc1,-4.8% (inactive)
11,CCn1c(CNc2nc(-c3ccccc3)cs2)nnc1SCC(=O)NCc1ccco1,-32.7% (inactive)
12,CCc1ccc2oc(-c3cccc(NC(=O)c4cccnc4)c3)nc2c1,10.6% (inactive)
13,CCN1CCc2c(C#N)c(N3CCCCC3)nc(NCc3ccccc3)c2C1,51.6% (active)
14,Oc1cccc2ccc(Nc3ccccn3)nc12,124% (active)
15,CCCCOc1ccc(C(=O)OC2CC(C)N(C)CC2C)cc1 (stereo not given),81.6% (active)
16,CC(=O)Nc1ccc(NC2=CC(=O)CC(C)(C)C2)cc1,-3% (inactive)
17,O=C(Nc1cccnc1N1CCOCC1)c1ccco1,-0.2% (inactive)
18,COc1cc(S(=O)(=O)n2nnc3ccccc32)c(OC)cc1Cl,59.1% (active)
19,Cc1nc2ccccc2c(=O)n1/N=C/c1ccc(O)cc1,24.4% (inactive)
20,CCOC(=O)c1sc(NC(=O)CSc2n[nH]c(-c3ccccc3)n2)c(C#N)c1C,-1.8% (inactive)
21,O=C(NCc1ccco1)C1CCN(c2nnc(-n3cccc3)s2)CC1,-3.4% (inactive)
22,COc1ccc(C2=NOC(Cn3c(Cc4ccc(Cl)cc4)nc4c3c(=O)n(C)c(=O)n4C)C2)cc1 (stereo not given),1.7% (inactive)
23,CC(C)C1Cc2c(sc3c2c(=O)n(Cc2ccccc2)c2nncn32)CO1 (stereo not given),1.7% (inactive)
24,CN(C)c1ccc(-c2nn3c(-c4ccccc4Cl)nnc3s2)cc1,57.1% (active)
25,COC(=O)c1c(NC(=O)c2cccs2)sc2c1CCC(C)C2 (stereo not given),5.5% (inactive)
26,CCOC(=O)C1CCCN(c2nc3ccccc3nc2C(C#N)C(=O)OC(C)C)C1 (stereo not given),-4.8% (inactive)
27,CC(=O)NCc1nc2ccccc2n1Cc1ccccc1C,-2.6% (inactive)

row,SMILES,cytotoxicity
1,Cc1ccc(C(=O)C(C)OC(=O)C2CC(=O)N(C3CCCCC3)C2)cc1 (stereo not given),-11.4% (inactive)
2,CC1CC(=O)N(CC(=O)N2CCCC2)c2ccccc2S1 (stereo not given),-21% (inactive)
3,CCOC(=O)c1[nH]c2ccccc2c1NC(=O)CN1CCCCC1,-11.1% (inactive)
4,N#Cc1nc(Cc2ccccc2)oc1NCc1cccnc1,-11.2% (inactive)
5,c1ccc(CNc2c3c(nc4ncnn24)CCCC3)nc1,-2.6% (inactive)
6,Nn1c(-c2cccs2)nc2sc3c(c2c1=O)CCCC3,-1.9% (inactive)
7,O=S(=O)(c1ccc(F)cc1)N1CCC(N2CCN(c3ccccc3)CC2)CC1,16.8% (inactive)
8,CS(=O)(=O)N1CCc2cc(S(=O)(=O)Nc3ccc4oc5c(c4c3)CCCC5)ccc21,84.6% (active)
9,O=C(CSCc1ccccc1)Nc1nccs1,-4.5% (inactive)
10,CCC(c1nnnn1C(C)(C)C)N1CCN(c2cc(Cl)ccc2C)CC1 (stereo not given),-6.4% (inactive)
11,O=C(CN1CCN(c2ccccc2)CC1)Nc1cccc(C(F)(F)F)c1,4.9% (inactive)
12,C=CCn1c(O)c(C2=c3ccccc3=NC2=O)sc1=Nc1ccc(O)cc1,117% (active)
13,Cc1ccc2nc(NC3=NCN(Cc4cccnc4)CN3)nc(C)c2c1,5.9% (inactive)
14,COc1cc(C2C(C(=O)OC(C)C)=C(C)Nc3[nH]c(=O)[nH]c(=O)c32)ccc1O (stereo not given),-5.8% (inactive)
15,Cc1ccc(CN(Cc2cccnc2)C(=O)CN2C(=O)COc3ccccc32)o1,-12.5% (inactive)
16,C=CCSC1=N/C(=C\c2ccc3c(c2)OCO3)C(=O)S1,52.9% (active)
17,O=C(CCCN1CCOCC1)c1ccc2c(c1)OCCO2,-11.1% (inactive)
18,O=C(Nc1ccc(S(=O)(=O)N2CCCCCC2)cc1)c1ccc(Br)o1,55.5% (active)
19,Cc1ccc(-n2ncc3c(N4CCCC4)ncnc32)c(C)c1,1.2% (inactive)
20,O=C(C1CCCN(S(=O)(=O)c2ccc(Br)s2)C1)N1CCCCCC1 (stereo not given),-15.2% (inactive)
21,CC1CCN(C(=O)c2ccc(COc3ccccc3Cl)o2)CC1,-8.5% (inactive)
22,Cc1ccc(CNc2nc3c([nH]2)c(=O)n(C)c(=O)n3C)cc1,-19.3% (inactive)
23,CCN(CC)c1ccc2cc(NC(=O)CCC(=O)O)c(=O)oc2c1,15.5% (inactive)
24,CCOC(=O)C1=C(CSc2nc(-c3ccncc3)ccc2C#N)OC(N)=C(C#N)C1c1cccnc1 (stereo not given),20% (inactive)
